Rows were chosen to be rich in hits. Some 0.7% of all compounds tested hit in one or more screens of this group.
PINK1 expr mod = A Quantitative High throughput Screen to Identify Chemical Modulators of PINK1 Expression. Potency, µM (titrated, usually from 76.6 µM), without a hit: at the top dose activation (PINK1 increase), hits mostly activators. PINK1 immunofluorescence, high-content cytometry, 24 h. 410,000 compounds, 0.2% hits; active = well fitted activation curve with a large enough effect; inconclusive = small, poorly fitted or top-dose-only effect; cell line not stated here; also: % of control where 0% means no effect; nearly all actives have a fitted effect of over 65% in size
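PINK1 protein, normally rapidly degraded, was detected by immunofluorescence after 24 hour compound treatment of a stable cell line. Titration data (5 concentrations) came from laser-scanning cytometry, with CCCP-treated wells as controls.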
Vif-APOBEC3G blk = qHTS for Inhibitors of Vif-A3G Interactions: qHTS; 410,000 compounds, 0.076% hits; HeLa A3G-eYFP + Vif (tagged APOBEC3G with the HIV-1 protein that degrades it), YFP fluorescence, overnight; DNA dC->dU-editing enzyme APOBEC-3G (Homo sapiens), Q9HC16; Potency, µM (series often up to 46.1 µM), inactives show at the highest dose activity, negative = active, usual class: inhibitors; AID 602310, 2012; also: % is scaled to controls: 0 for no effect and ±100 for the full control effect; nearly all actives have a fitted effect of over 60% in size
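Read-out is eYFP fluorescence (Ex 488/Em 500-530) from Vif-expressing HeLa A3G-eYFP cells; more signal means A3G escaped Vif-mediated degradation. Cells plated overnight, compound pinned in, incubated overnight at 37 deg C.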
Epigenetic derep = Quantitative High-Throughput Screen for Regulators of Epigenetic Control; murine LDR cells, GFP reporter derepression, 30 h; Potency, µM (highest dose often 53.9 µM), inactives show at the top dose GFP activation, most hits filed as activators; 280,000 compounds, 0.2% hits; also: % of control where 0% means no effect; nearly all actives have a fitted effect of over 60% in size
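GFP-positive cell count by laser-scanning cytometry (objects 20–120 um) after 30 h, 37 C compound exposure of murine LDR cells; reporter is CMV-GFP integrated at a silenced locus, inducible by HDAC or DNMT inhibitors.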
Vif-A3F inh = qHTS for Inhibitors of Vif-A3F Interactions: qHTS | HeLa A3F-eYFP + Vif (tagged APOBEC3F with the HIV-1 protein that degrades it), YFP fluorescence increase | Potency, µM (highest dose often 46.1 µM), for the others: at the top dose activity, negative = active | 390,000 compounds, 0.2% hits; also: % of control where 0% means no effect; nearly all actives have a fitted effect of over 65% in size
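HeLa cells stably expressing A3F-eYFP plus Vif, plated and incubated overnight at 37 deg C, then exposed to compounds overnight at 37 deg C. Blocked degradation read as raised yellow fluorescence (Ex 488/Em 500-530).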
GLS inh = qHTS for Inhibitors of Glutaminase (GLS). GLS enzymatic activity, qHTS titration. Potency, µM (highest dose often 45.5 µM), for the others: at the top dose activity change, negative = inhibition, actives largely listed as inhibitors. 410,000 compounds, 0.21% hits. AID 624170, 2012; also: % is scaled to controls: 0 for no effect and ±100 for the full control effect
Target sequence (O94925 whole entry, looked up): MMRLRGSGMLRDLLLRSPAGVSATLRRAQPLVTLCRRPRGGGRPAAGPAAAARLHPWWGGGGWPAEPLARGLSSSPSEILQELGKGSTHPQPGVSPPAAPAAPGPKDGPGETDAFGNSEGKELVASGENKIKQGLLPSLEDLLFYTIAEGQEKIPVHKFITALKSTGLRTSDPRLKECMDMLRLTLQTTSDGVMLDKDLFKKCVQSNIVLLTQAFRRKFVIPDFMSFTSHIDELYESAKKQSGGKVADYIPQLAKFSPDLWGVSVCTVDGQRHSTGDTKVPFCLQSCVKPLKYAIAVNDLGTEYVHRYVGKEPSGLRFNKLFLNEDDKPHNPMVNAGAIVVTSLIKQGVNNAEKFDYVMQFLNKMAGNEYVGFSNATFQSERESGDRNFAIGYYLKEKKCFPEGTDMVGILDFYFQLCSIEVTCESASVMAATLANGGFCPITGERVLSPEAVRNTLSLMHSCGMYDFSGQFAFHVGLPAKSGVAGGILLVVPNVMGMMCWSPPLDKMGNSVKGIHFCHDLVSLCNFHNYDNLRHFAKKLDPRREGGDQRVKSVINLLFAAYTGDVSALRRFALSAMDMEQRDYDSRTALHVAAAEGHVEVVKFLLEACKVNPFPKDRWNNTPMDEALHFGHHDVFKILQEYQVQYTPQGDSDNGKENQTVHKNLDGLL
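Read-out is an Amplex red fluorescence increase coupled through glutamate oxidase and HRP, measured before and after 30 min room-temperature incubation. hKGA is in 45 mM KH2PO4 (pH 8.2) with 0.02% Tween-20; glutamine added as 1mM solution.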
The depositor's hits bear a star; ? = inconclusive; . = not tested or not shown; ! = not confirmed by another sample. Unless noted, calls follow the shape of the dose curve; as a rule, active = well fitted curve in the direction sought with a large enough effect; inconclusive = small, poorly fitted or top-dose-only effect, or another doubt; inactive = no such curve, though single readings can be large; an effect the other way counts as inactive or inconclusive. Potency is read from the fitted curve at half-maximal effect.

SMILES	PINK1 expr mod	Vif-APOBEC3G blk	Epigenetic derep	Vif-A3F inh	GLS inh
C=CCn1c(C)c(/C=C/c2cc[n+](C)cc2)c2ccccc21	?	?	.	?	0.4%
O=C(CN1Cc2ccccc2OC(c2ccccc2F)C1)NC(c1ccccn1)C(F)(F)F (stereo not drawn)	0.5%	.	.	.	.
COc1ccc(C(=O)NCc2nc(-c3cccc(NC(=O)c4ccc(C)s4)c3)oc2C)cc1	-0.7%	.	.	.	.
CC(C)c1c(C(=O)NCc2ccccn2)cnn1-c1nccc(-c2ccccc2F)n1	0.9%	.	.	.	.
c1cncc(OC2CCN(Cc3ccc4c(c3)CN(Cc3ccc5c(c3)CCO5)CCO4)CC2)c1	-0.3%	.	.	.	.
Cc1ccc2nc(/C(C#N)=C/c3ccc(-c4ccc(F)cc4F)o3)[nH]c2c1	-0.3%	11.2µM*	?	?	-9.9%
c1ccc2sc(-c3cc4c(c(OC5CCOC5)c3)OCCN(Cc3cccn3-c3nccs3)C4)nc2c1 (stereo not drawn)	-0.6%	.	.	.	.
CS(=O)(=O)NCCNc1ncc(C(F)(F)F)cc1Cl	1.3%	1.0%	1.0%	-1.4%	-13.3%
Cc1cc2c(c(-c3ccc(Cl)cc3)c1)OC(CNC(=O)Cc1c(C)noc1C)C2 (stereo not drawn)	3.9%	.	.	.	.
Cc1c(C(=O)NCCc2cccnc2)cnn1-c1ncc2c(n1)-c1ccccc1CC2	0.8%	.	.	.	.
COc1cc(/C=C/C(=O)/C=C(O)/C=C/c2ccc(O)c(OC)c2)ccc1O	?	?	31.6µM*	-3.9%	35.5µM*!
CCOCCCNC(=O)/C(C#N)=C/c1ccc(-c2ccc(S(=O)(=O)N3CCOCC3)cc2)o1	8.1%	-9.8%	-1.9%	-23.0%	0.3%
COc1ccc2[nH]c(C(=O)N/N=C/c3ccccc3OC)cc2c1	5.0%	?	.	-15.8%	0.6%
C[C@H](NC(=O)[C@H](Cc1ccccc1)n1c(=O)[nH]c2ccccc2c1=O)C(=O)N1CCC[C@H]1C(=O)O	0.7%	0.3%	.	-17.8%	-6.4%
CC(=O)Nc1sc(/C(C#N)=C\c2cccc(Cl)c2)nc1-c1ccc(C)cc1	1.8%	3.98µM*	7.94µM*	10µM*	1.7%
CC(NC(=O)/C(C#N)=C/c1ccco1)c1ccccc1 (stereo not drawn)	-0.7%	-0.1%	-1.1%	-6.4%	-2.2%
Fc1ccc(NC(=S)Nc2ccc(F)c(Cl)c2)cc1Cl	39.8µM*	2.1%	2.8%	-3.1%	-5.0%
CCCCCCCCn1c2c(c(=N)c3ccccc31)CCC2	12.6µM*	0.2%	-0.1%	4.1%	0.0%
Oc1ccccc1-c1nc2cnccn2c1Nc1ccc(Cl)cc1	19.5%	-12.4%	0.7%	-3.4%	4.2%
Cc1cc(C)c2nc(NNC(=O)c3ccc(S(=O)(=O)N4CC(C)CC(C)C4)cc3)sc2c1 (stereo not drawn)	10.7%	?	5.3%	-8.8%	-1.5%
C=CCn1cc(/C=C/c2cc[n+](C)cc2)c2ccccc21	44.7µM*	?	.	?	3.6%
O=C(NC[C@@H]1CCCN2CCCC[C@H]12)c1cnn(-c2nccc(-c3ccco3)n2)c1C1CC1	0.5%	.	.	.	.
S=c1[nH]nc2n1CCCN2	-1.5%	2.5%	-1.6%	14.4%	11.2µM*
CN(C)Cc1cc(O)c(CN(C)C)cc1O	0.1%	0.4%	0.0%	11.1%	14.1µM*
COc1ccc(/C=C/C(=O)c2ccc([N+](=O)[O-])o2)cc1OC	8.5%	7.94µM*	.	?	-13.3%
SMILES	PINK1 expr mod	Vif-APOBEC3G blk	Epigenetic derep	Vif-A3F inh	GLS inh
COc1cccc(-c2nc3cc4c(cc3cc2CN(C(=O)c2cccs2)C2CC2)CCC4)c1OC	6.3%	.	.	.	.
CCS(=O)(=O)Nc1cc(C(=O)N2CCC[C@H]2CO)c2c(c1)nc(-c1ccccc1)n2C	1.4%	.	.	.	.
CC(C)n1cc(/C=C/c2cc[n+](C)cc2)c2ccccc21	39.8µM*	3.98µM*	.	-497.9%	0.5%
Cc1c(Cl)cccc1-c1ccc(/C=C(\C#N)c2nc3ccccc3[nH]2)o1	3.9%	?	?	12.6µM*	-2.9%
Cc1cccc(CS(=O)(=O)CC2Nc3ccc(C(=O)NCc4ccccc4)cc3NC2=O)c1 (stereo not drawn)	7.4%	-5.8%	5.1%	-5.8%	10µM*
Clc1ccc(-n2cccc2CN2CCOc3ccc(CN4CCOCC4)cc3C2)nc1	0.2%	.	.	.	.
CN1CCN(S(=O)(=O)c2ccc(N3CCN(c4ccc(O)cc4)CC3)c([N+](=O)[O-])c2)CC1	1.2%	0.9%	.	9.3%	8.91µM*
N/C(=N/OC(=O)c1ccccc1F)c1nonc1N	3.2%	3.9%	0.0%	-1.8%	-0.8%
Cc1ncc2c(c1CNS(=O)(=O)N(C)C)CCN(C(=O)/C=C/c1ccccc1F)C2	0.4%	.	.	.	.
COc1ccccc1N1CCN(c2nc(CNC(=O)c3ccc4c(c3)OCO4)nc3ccccc23)CC1	-0.8%	.	.	.	.
CN(c1ccccc1)P(=O)(N(C)c1ccccc1)N(C)c1ccccc1	15.8µM*	0.2%	2.3%	4.3%	-3.6%
CC(=O)c1ccccc1-c1ccc2c(c1)CC(CNC(=O)Cc1c[nH]c3ccccc13)O2 (stereo not drawn)	-0.5%	.	.	.	.
O=C1C2=C(Nc3ccccc3SC2c2ccc(Cl)c(Cl)c2)c2ccccc21 (stereo not drawn)	?	3.0%	-1.1%	3.2%	-4.2%
O=c1oc2cc(O)ccc2cc1-c1nc(-c2ccc(Cl)c(Cl)c2)cs1	8.9%	?	7.94µM*	?	6.8%
COc1ccc(CCNc2ncnc3sc(C(=O)N4CCCCC4)c(C)c23)cc1OC	2.4%	.	.	.	.
Cc1ccc(C(=O)N/N=C/c2ccc([N+](=O)[O-])s2)cc1	1.5%	?	0.9%	-4.4%	21.1%
CCN(CC)c1ccc(/C=C2\SC(N)=NC2=O)cc1	6.9%	8.91µM*	.	?	6.0%
O=C(NC(Cc1ccccc1)C(=O)O)/C(=C/c1ccco1)NC(=O)c1cccc(Br)c1 (stereo not drawn)	1.4%	1.1%	0.0%	0.3%	17.8µM*
COc1ccc2[nH]cc(C(=O)CN3CCN(C/C=C/c4ccccc4)CC3)c2c1	.	.	10µM*	.	.
CC(Sc1nc(-c2ccccc2)cc(C(F)(F)F)n1)C(=O)N1CCCC1 (stereo not drawn)	-0.4%	3.0%	0.0%	0.4%	-1.9%
COc1ccc(/C=N/N(Cc2ccccc2)c2ccccc2)cc1O	-0.9%	-3.8%	0.0%	-31.2%	15.8µM*
CCOC(=O)/C=c1/s/c(=C/c2ccc3cc(OC)ccc3c2)c(=O)n1CC(=O)NCC1CCCO1 (stereo not drawn)	5.1%	-0.3%	.	7.08µM*	-3.0%

Screening data (PubChem)
